The values below come from PMC7862700, “An all-to-all approach to the identification of sequence-specific readers for epigenetic DNA modifications on cytosine”.

The target of one experiment is T1, ELK1 (Homo sapiens, UniProt P19419 1-428).
T1 sequence: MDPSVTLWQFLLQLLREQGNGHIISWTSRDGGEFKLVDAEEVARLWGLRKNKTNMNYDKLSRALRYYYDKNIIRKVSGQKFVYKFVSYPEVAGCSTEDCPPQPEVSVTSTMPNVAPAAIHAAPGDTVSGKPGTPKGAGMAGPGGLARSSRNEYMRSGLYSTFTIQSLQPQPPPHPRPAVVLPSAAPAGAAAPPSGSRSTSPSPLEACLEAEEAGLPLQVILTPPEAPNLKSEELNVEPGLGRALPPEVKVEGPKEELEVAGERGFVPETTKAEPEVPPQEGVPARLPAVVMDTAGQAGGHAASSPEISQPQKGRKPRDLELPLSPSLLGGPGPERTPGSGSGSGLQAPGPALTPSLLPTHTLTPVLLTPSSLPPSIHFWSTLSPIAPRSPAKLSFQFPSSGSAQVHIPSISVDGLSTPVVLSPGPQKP
Description: DAPPL (digital affinity profiling via proximity ligation, sequencing); 10 mM Tris-HCl pH 7.5, 50 mM NaCl, 1 mM DTT, 4% glycerol, room temperature, 30 min; GST-TFs on glutathione beads, 16-mer random dsDNA library, 0.1% formaldehyde crosslink after washing; high values mean tight binding. The settings on record: protein: recombinant; tags: N-terminal GST; dsDNA, one strand shown. Summed up: (§1)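 After expression in yeast as GST fusions, human transcription factors were bound to glutathione beads, DNA-barcoded and mixed with a tag-only sample. The pools were incubated with 200 nmole of a 16-mer random double-stranded DNA library in Tris/NaCl/DTT/glycerol buffer (30 min, room temperature), washed and crosslinked with 0.1% formaldehyde. Proximity ligation with BsaI/T4 ligase ran for 1 h at 37 °C, before PCR amplification and sequencing on an Illumina NextSeq500. Binding signal is a hexamer's read frequency for a factor divided by its frequency for the tag-only sample.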
On to GCGTTC, for which the binding signal is 1.06 fold enrichment (6-mer frequency, TF over GST control).
Still for that read-out and setting: for GTACAT the value was 1.35 fold enrichment (6-mer frequency, TF over GST control); for CGACAT, 1.23 fold enrichment (6-mer frequency, TF over GST control); for CCTGCA, 1.3 fold enrichment (6-mer frequency, TF over GST control).
Still for that read-out and setting: for TGCAAC the value was 1.32 fold enrichment (6-mer frequency, TF over GST control); for TGCCCC, 1.2 fold enrichment (6-mer frequency, TF over GST control); for TGACAT, 1.27 fold enrichment (6-mer frequency, TF over GST control).
On to CCGTAC, for which the binding signal was 1.25 fold enrichment (6-mer frequency, TF over GST control).
As for TGAAAC, the binding signal is 1.29 fold enrichment (6-mer frequency, TF over GST control).
For the sequence ACTGCG, the binding signal was 1.32 fold enrichment (6-mer frequency, TF over GST control).
The same measure, in the same setting: with CCCTCA the figure was 1.11 fold enrichment (6-mer frequency, TF over GST control); with TGACCA, 1.32 fold enrichment (6-mer frequency, TF over GST control).
The same measure, in the same setting: with TCTGAC the figure was 1.19 fold enrichment (6-mer frequency, TF over GST control); with ACGAAC, 1.15 fold enrichment (6-mer frequency, TF over GST control).
Same read-out and setting: for GAAGTT the value was 1.66 fold enrichment (6-mer frequency, TF over GST control).
In the case of CCGGCA, the binding signal was 1.37 fold enrichment (6-mer frequency, TF over GST control).
The same measure, in the same setting: with ACCGTC the figure was 1.21 fold enrichment (6-mer frequency, TF over GST control); with CTGCCA, 1.17 fold enrichment (6-mer frequency, TF over GST control).
The same measure, in the same setting: for GTCTCT the value was 1.26 fold enrichment (6-mer frequency, TF over GST control).
Same read-out and setting: for GAAACT the value was 1.21 fold enrichment (6-mer frequency, TF over GST control).

Another experiment has as its target T2, GABPA (Homo sapiens, UniProt Q06546 1-454).
T2 sequence: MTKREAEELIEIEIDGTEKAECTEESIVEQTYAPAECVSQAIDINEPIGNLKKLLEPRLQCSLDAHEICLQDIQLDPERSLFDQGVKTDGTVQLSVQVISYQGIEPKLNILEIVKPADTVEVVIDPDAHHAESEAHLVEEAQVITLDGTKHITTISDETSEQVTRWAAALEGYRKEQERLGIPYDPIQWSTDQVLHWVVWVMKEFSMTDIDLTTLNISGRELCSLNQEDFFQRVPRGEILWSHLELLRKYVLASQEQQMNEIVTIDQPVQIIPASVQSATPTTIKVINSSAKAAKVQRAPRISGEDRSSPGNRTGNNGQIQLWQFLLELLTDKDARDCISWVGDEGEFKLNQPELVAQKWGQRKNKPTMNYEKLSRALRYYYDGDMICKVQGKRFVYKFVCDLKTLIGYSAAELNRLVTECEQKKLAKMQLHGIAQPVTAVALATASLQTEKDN
The description is as above. As to conditions: protein: recombinant; tags: N-terminal GST; dsDNA, one strand shown. Summed up: as §1
For GACCTC, the binding signal was 1.35 fold enrichment (6-mer frequency, TF over GST control).
Still for that read-out and setting: for CGTTCC the value was 1.29 fold enrichment (6-mer frequency, TF over GST control).
On the same count and under the same terms, with ACTGGC the figure was 1.22 fold enrichment (6-mer frequency, TF over GST control); with ATGGAC, 1.21 fold enrichment (6-mer frequency, TF over GST control); with CAATTG, 1.26 fold enrichment (6-mer frequency, TF over GST control).
On the same count and under the same terms, with TGCCGA the figure was 1.21 fold enrichment (6-mer frequency, TF over GST control).
As to ACTCAC, the binding signal is 1.27 fold enrichment (6-mer frequency, TF over GST control).
Same read-out and setting: with GCCTCA the figure was 1.34 fold enrichment (6-mer frequency, TF over GST control).
Same read-out and setting: for CGACCC the value was 1.44 fold enrichment (6-mer frequency, TF over GST control).
With CCACGC, the binding signal is 1.28 fold enrichment (6-mer frequency, TF over GST control).
Take TGTTCA: the binding signal is 1.21 fold enrichment (6-mer frequency, TF over GST control).
On the same count and under the same terms, for GAAAAA the value was 1.11 fold enrichment (6-mer frequency, TF over GST control); for TGTACA, 1.1 fold enrichment (6-mer frequency, TF over GST control); for CGTCCT, 1.32 fold enrichment (6-mer frequency, TF over GST control).
Turning to GAAGCA, the binding signal was 1.3 fold enrichment (6-mer frequency, TF over GST control).
Take ACTGCC: the binding signal was 1.44 fold enrichment (6-mer frequency, TF over GST control).
For TGCGTA, the binding signal was 1.06 fold enrichment (6-mer frequency, TF over GST control).
On to CGCGTC, for which the binding signal is 1.26 fold enrichment (6-mer frequency, TF over GST control).
With CCGACA, the binding signal was 1.11 fold enrichment (6-mer frequency, TF over GST control).
Still for that read-out and setting: for GCGTTC the value was 1.08 fold enrichment (6-mer frequency, TF over GST control); for GTACAT, 1.17 fold enrichment (6-mer frequency, TF over GST control); for CGACAT, 1.25 fold enrichment (6-mer frequency, TF over GST control).
For CCTGCA, the binding signal was 1.19 fold enrichment (6-mer frequency, TF over GST control).
For TGCAAC, the binding signal was 1.4 fold enrichment (6-mer frequency, TF over GST control).
Still for that read-out and setting: with TGCCCC the figure was 1.27 fold enrichment (6-mer frequency, TF over GST control); with TGACAT, 1.31 fold enrichment (6-mer frequency, TF over GST control); with CCGTAC, 1.33 fold enrichment (6-mer frequency, TF over GST control).
In the case of TGAAAC, the binding signal was 1.25 fold enrichment (6-mer frequency, TF over GST control).
Same read-out and setting: with ACTGCG the figure was 1.26 fold enrichment (6-mer frequency, TF over GST control); with CCCTCA, 1.18 fold enrichment (6-mer frequency, TF over GST control).
Same read-out and setting: with TGACCA the figure was 1.33 fold enrichment (6-mer frequency, TF over GST control); with TCTGAC, 1.24 fold enrichment (6-mer frequency, TF over GST control); with ACGAAC, 1.19 fold enrichment (6-mer frequency, TF over GST control).
Same read-out and setting: with GAAGTT the figure was 1.63 fold enrichment (6-mer frequency, TF over GST control); with CCGGCA, 1.39 fold enrichment (6-mer frequency, TF over GST control).
Turning to ACCGTC, the binding signal was 1.26 fold enrichment (6-mer frequency, TF over GST control).
With CTGCCA, the binding signal was 1.24 fold enrichment (6-mer frequency, TF over GST control).
Still for that read-out and setting: with GTCTCT the figure was 1.31 fold enrichment (6-mer frequency, TF over GST control); with GAAACT, 1.14 fold enrichment (6-mer frequency, TF over GST control).
